Values without a mark were called inactive.

The test relates to Meloidogyne hapla J2. Description: proportion of mobile M. hapla J2 relative to DMSO control (fraction of DMSO control); higher = more viable, less nematicidal, active = 0.7 or less. The conditions noted are these: 60 µM; 5 days; temperature: 20 °C. In outline: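 About 25 M. hapla J2 were added per 96-well well in distilled water, and compound was pinned to 60 µM final (0.6% v/v DMSO). Sealed plates were shaken at 200 rpm for 5 days at 20 °C, then 2 µL 1 M NaOH was added before microscopic mobility scoring. Mobility was divided by the mean of eight DMSO wells on the same plate, and two biological replicates were averaged.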
As to `O=C(Nc1ccc(-c2noc(-c3ccc(F)cc3)n2)cc1)c1ccc(Br)o1`, the “proportion of mobile M. hapla J2” value was 0.972. With `O=C(CSc1nnc(-c2ccc(Br)cc2)o1)NC1CCCCC1`, the “proportion of mobile M. hapla J2” value is 1.04. As for `COc1cccc(-c2noc(-c3cc(C)ccc3C)n2)c1`, the figure is 0.995; as for `COc1ccc(C(=O)CSc2nnc(-c3ccccc3)o2)cc1`, 0.987.

Turning to `CCOc1cc(-c2nc(-c3cccnc3)no2)cc(OCC)c1OCC`, the “proportion of mobile M. hapla J2” value is 1.05. Turning to `O=C(CSc1nnc(-c2ccncc2)o1)Nc1ccccc1Cl`, the “proportion of mobile M. hapla J2” value was 0.724. Then `N#Cc1ccccc1NC(=O)CSc1nnc(-c2ccccc2)o1`, with 0.955; and `c1ccc(CSc2nnc(-c3ccccc3)o2)cc1`, with 1.04; and `O=C(CSc1nnc(-c2cccnc2)o1)c1ccc2ccccc2c1`, with 0.74. `COc1nc(C)ccc1-c1noc(-c2ccc(F)cc2)n1`: the “proportion of mobile M. hapla J2” value is 0.992. As for `CCCSc1nnc(-c2ccc(Cl)cc2Cl)o1`, the figure is 0.991; as for `Brc1cccc(-c2nnc(SCc3ccccc3)o2)c1`, 0.968. Then `Clc1ccc(-c2noc(COc3ccc4c(c3)OCO4)n2)cc1`, with 0.899; and `O=C(CSc1nnc(-c2ccco2)o1)c1ccc(Br)cc1`, with 0.997; and `CCNC(=O)c1ccccc1-c1nc(-c2ccc(F)cc2)no1`, with 0.998.

With `Clc1ccccc1-c1noc(COc2ccc(Br)cc2)n1`, the “proportion of mobile M. hapla J2” value is 1.05. Then `Fc1cccc(-c2nc(-c3ccccc3)no2)c1`, with 0.867.

Regarding `O=C(CSc1nnc(-c2ccco2)o1)NC1CCCCC1`, the “proportion of mobile M. hapla J2” value was 0.824. As for `Cc1cc(OCc2nc(-c3ccncc3)no2)ccc1Cl`, the figure is 0.921.

For the compound `Clc1ccc(-c2nc(-c3ccncc3)no2)cc1Cl`, the “proportion of mobile M. hapla J2” value is 0.987. `CC(=O)c1cccc(NC(=O)CSc2nnc(-c3ccccc3)o2)c1`: the “proportion of mobile M. hapla J2” value was 0.937. For `CCOc1ccc(-c2nc(-c3ccccc3C)no2)cc1`, the “proportion of mobile M. hapla J2” value is 0.692 (active). On to `COc1ccccc1-c1nc(-c2ccc(Cl)cc2Cl)no1`, for which the “proportion of mobile M. hapla J2” value was 1.

Regarding `CCN(CC)C(=O)CSc1nnc(-c2cccc(Cl)c2)o1`, the “proportion of mobile M. hapla J2” value is 0.922.

Turning to `Brc1cccc(-c2nc(-c3cccnc3)no2)c1`, the “proportion of mobile M. hapla J2” value is 1.01.

For `c1ccc(-c2noc(COc3ccc4c(c3)CCCC4)n2)cc1`, the “proportion of mobile M. hapla J2” value was 0.923.

`COc1ccc(-c2noc(COc3ccccc3C)n2)cc1`: the “proportion of mobile M. hapla J2” value was 1.03. On to `Cc1cccc(OCc2nc(-c3ccc(-n4cccc4)cc3)no2)c1`, for which the “proportion of mobile M. hapla J2” value is 1.01. As for `CCCc1ccc(-c2ccc(-c3nc(-c4ccccn4)no3)cc2)cc1`, the figure is 0.978; as for `COc1ccccc1-c1nnc(SCC(=O)Nc2ccc(C)cc2)o1`, 1.03; as for `CCOc1ccc(NC(=O)CSc2nnc(-c3ccccc3Cl)o2)cc1`, 0.974. As to `Clc1ccccc1CSc1nnc(-c2ccncc2)o1`, the “proportion of mobile M. hapla J2” value was 0.974. Then `COc1ccccc1CC(=O)Nc1ccc(-c2noc(-c3ccccc3C)n2)cc1`, with 0.743; and `O=C(CSc1nnc(-c2ccc(Cl)cc2)o1)NC1CCCCC1`, with 0.918; and `Clc1cc(Br)ccc1OCc1nc(-c2cccnc2)no1`, with 1.04.

For `COc1ccc(-c2nnc(SCC(=O)Nc3ccc(Br)cc3C(C)C)o2)cc1`, the “proportion of mobile M. hapla J2” value was 1. As for `Cc1ccccc1-c1noc(COc2ccccc2)n1`, the figure is 0.764; as for `Cc1cc(C)cc(NC(=O)CSc2nnc(-c3ccccc3)o2)c1`, 1.04. As for `COc1nc(C)ccc1-c1noc(-c2ccccc2Cl)n1`, the figure is 1.02.

The values are drawn from the supplement of paper PMC11219838.
